# Test results taken from PubChem BioAssay (NCATS).
# Inconclusive results are not listed. Values without a mark were called inactive. The source made the active and inactive calls. Calls come from the whole dose curve; as a rule, active = well fitted inhibition curve with a large enough effect; inconclusive = small, poorly fitted or top-dose-only effect; inactive = no such curve, though single readings can be large or run the other way.
# Assay: BET inhibitor-based combinations targeting novel dependencies in MECOM-rearranged (r) AML: HNT-34 cell line (AID 2202234); note: nearly all actives have a fitted effect of over 35% in size;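 for viability (% of control): plate controls were vehicle wells for no effect and cell-free wells for full effect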
# Settings: HNT-34 AML viability, CellTiter-Glo luminescence, 48 h; series mostly up to 46 µM; viability (% of control): at the top concentration
# Description: Ecotropic viral insertion site 1 (EVI1) is located on chromosome 3q26.2 as part of the MECOM (MDS and EVI1 complex) locus. Under normal hematopoiesis, EVI1 is a regulator of hematopoietic stem cell maintenance and self-renewal and EVI1 levels decrease as the cells differentiate. In approximately 5-10% of de novo acute myeloid leukemia (AML) EVI1 is aberrantly expressed, including Chromosomal inv(3)(q21;q26.2) or t(3;3)(q21;q26.2) alterations (MECOM-r) that account for about 50% of AML with EVI1 overexpression 31. AMLs with high levels of EVI1 have a poor prognosis and an overall survival time averaging between 10-14 months. EVI1 overexpression confers resistance in leukemia cells, highlighting the need to develop new targeted therapies for EVI1 overexpressing AMLs. Here, we performed an unbiased chemical drug screening by evaluating the single agent activity of a collection of 2,480 oncology-focused, approved and investigational drugs (NCATS Mechanism Interrogation Plates, MIPE v5.0) against a panel of seven AML cell lines. These included four MECOM-r cell-lines (AML-191, AML-194, UCSD-AML1 and HNT-34) and three non-MECOM-r AMLs (MV4-11, OCI-AML3 and SET-2). Exploiting the mechanistic redundancy built in the library, we identified target-level sensitivities in MECOM-r AML cells and relative activity as compared to other AML subtypes.
# A collection of 2480 mechanistically annotated dugs (MIPE v5.0) was used to screen four 3q26.2 rearranged AML cell lines and three non-3q26.2 rearranged AML cell lines. This library purposely exploits redundancy by including multiple inhibitors of key onco-targets, while simultaneously encompassing mechanistic diversity, targeting more than 800 distinct mechanisms of action. Briefly, cells were seeded in 5 uL of growth media using a Multidrop Combi dispenser into 1536 well white polystyrene tissue culture treated plates (Corning) at a density of 500cells/well. For each cell-line, for each of the 2480 drugs in MIPE v5.0 library, an 11-point dose curve was generated via a 1536 pin-tool. Plates were incubated for 48 hr at standard incubator conditions, covered by a stainless steel gasketed lid to prevent evaporation. Cell viability was determined by luminescence based, Cell Titer Glo assay (Promega). In detail, 3 uL of Cell Titer Glo were added to each well and plates were incubated at room temperature for 15 min with a stainless-steel lid in place. Luminescence readings were taken using a Viewlux (PerkinElmer) with a 2 s exposure time per plate. Compound dose-response curves were normalized to DMSO and empty well controls on each plate. Quantitative drug activity data from dose-response curves was determined utilizing area Under the Curve (AUC) and Z-transformed AUC (Z-AUC, a mean-centering transformation applied to each individual cell-line screened).
# Potency is the fitted concentration of half-maximal effect.
SMILES,Potency,viability (% of control) [%]
CCN1CCN(C(=O)Cc2ccc(Nc3ncc(F)c(Nc4ccc(C(=O)Nc5ccccc5Cl)cc4)n3)cc2)CC1,1480 nM (active),
COC(=O)[C@]12CCC(C)(C)C[C@H]1[C@H]1C(=O)C=C3[C@@]4(C)C=C(C#N)C(=O)C(C)(C)[C@@H]4CC[C@@]3(C)[C@]1(C)CC2,1660 nM (active),
CC(C)CC(N(C)C)C1(c2ccc(Cl)cc2)CCC1 (stereo not given),,91.5
CCOP(=O)(OCC)C(C)NC(=O)N(CCCl)N=O (stereo not given),,103
O=C(NCC1CCOCC1)c1cnc(Nc2ccc(Cl)cc2Cl)nc1C(F)(F)F,,96.3
O=S(=O)(CC1CS1)c1ccc(Oc2ccccc2)cc1 (stereo not given),20900 nM (active),
CC1=C(O)C(=O)C=C2C1=CC=C1[C@@]2(C)CC[C@@]2(C)[C@@H]3C[C@](C)(C(=O)O)CC[C@]3(C)CC[C@]12C,934 nM (active),
COCC1(CO)C(=O)C2CCN1CC2 (stereo not given),5900 nM (active),
COC1=C[C@@H]2[C@@H]3Cc4ccc(OC)c(O)c4[C@]2(CCN3C)CC1=O,,88.6
O=c1[nH]c2ccc(Cl)cc2c(N[C@@H]2CN3CCC2CC3)c1-c1nc2ccccc2[nH]1,590 nM (active),
CC(NC(C)(C)C)C(=O)c1cccc(Cl)c1 (stereo not given),,107
C[C@]12CC[C@@H]3c4ccc(OC(=O)N(CCCl)CCCl)cc4CC[C@H]3[C@@H]1CC[C@@H]2OP(=O)(O)O,,101
CCOC(=O)Nc1ccc(NCc2ccc(F)cc2)cc1N,,88.2
Cn1c(CCCCCCC(=O)NO)nc2cc(N(CCCl)CCCl)ccc21,2950 nM (active),
CO/C1=C/C(C)=C\[C@@H](C)[C@@H](O)[C@@H](C)C/C(C)=C\C=C/[C@H](OC)[C@@H]([C@@H](C)[C@@H](O)[C@H](C)[C@@]2(O)C[C@@H](O)[C@H](C)[C@@H](C(C)C)O2)OC1=O,87.9 nM (active),
O=P1(N(CCCl)CCCl)NCCCO1 (stereo not given),,107
COC12C(COC(N)=O)C3=C(C(=O)C(C)=C(N)C3=O)N1CC1C2N1C (stereo not given),,103
O=C(Oc1ccc([N+](=O)[O-])cc1)N1CCN(Cc2cccc(Oc3ccccc3)c2)CC1,,96.5
CC(=O)OC[C@H]1O[C@@H]([S-])[C@H](OC(C)=O)[C@@H](OC(C)=O)[C@@H]1OC(C)=O.CC[PH+](CC)CC.[Au],833 nM (active),
CSCC[C@@H](NC(=O)[C@@H](Cc1ccccc1)NC(=O)CNC(=O)CNC(=O)[C@@H](N)Cc1ccc(O)cc1)C(=O)O,,106

SMILES,Potency,viability (% of control) [%]
CCOC(=O)c1c(C(C#N)=CN)c2ccc(Cl)c(Cl)c2n1C,,87
C#CCN(C)[C@H](C)Cc1ccccc1,,93.3
N#CC(O[C@@H]1O[C@H](CO[C@@H]2O[C@H](CO)[C@@H](O)[C@H](O)[C@H]2O)[C@@H](O)[C@H](O)[C@H]1O)c1ccccc1 (stereo not given in full),,72.3
CC(C)(O)/C=C\C(=O)[C@](C)(O)[C@H]1[C@H](O)C[C@]2(C)[C@@H]3CC=C4[C@@H](C=C(O)C(=O)C4(C)C)[C@]3(C)C(=O)C[C@@]12C,105 nM (active),
Cc1c(N)nc([C@H](CC(N)=O)NC[C@@H](N)C(N)=O)nc1C(=O)N[C@H](C(=O)N[C@@H](C)[C@H](O)[C@@H](C)C(=O)N[C@@H](C(=O)NCCc1nc(-c2nc(C(=O)NCCC[S+](C)C)cs2)cs1)[C@@H](C)O)C(O[C@H]1O[C@H](CO)[C@H](O)[C@@H](O)[C@H]1O[C@H]1O[C@H](CO)[C@@H](O)[C@H](OC(N)=O)[C@@H]1O)c1cnc[nH]1 (stereo not given in full),8110 nM (active),
C[C@]12CC[C@H]3[C@@H](CC[C@@]45O[C@@H]4C(O)=C(C#N)C[C@]35C)[C@@H]1CC[C@@H]2O,,87.6
Cn1c(COP(=O)(NCCBr)NCCBr)cnc1[N+](=O)[O-],,101
C[C@@H]1CC[C@H]2[C@@H](C)C(=O)O[C@@H]3O[C@@]4(C)CC[C@@H]1[C@]32OO4,14800 nM (active),
Cn1c(CCCC(=O)O)nc2cc(N(CCCl)CCCl)ccc21,14800 nM (active),
CC(C)c1cccc(C(C)C)c1O,,107
CCCN1CCO[C@@H]2c3cc(O)ccc3OC[C@H]21,,93.2
CN1CCN(c2ccc([N+](=O)[O-])c3no[n+]([O-])c23)CC1,18600 nM (active),
C/C(=C\c1csc(C)n1)[C@@H]1C[C@@H]2O[C@@H]2CCC[C@H](C)[C@H](O)[C@@H](C)C(=O)C(C)(C)[C@@H](O)CC(=O)O1,23.5 nM (active),
O=C(O)c1nn(Cc2ccc(Cl)cc2Cl)c2ccccc12,,97
CC(=O)Nc1ccc(OC[C@](C)(O)C(=O)Nc2ccc([N+](=O)[O-])c(C(F)(F)F)c2)cc1,,103
CN1C(=O)CCS(=O)(=O)C1c1ccc(Cl)cc1 (stereo not given),,104
Cc1[nH]nc2ccc(-c3cncc(OC[C@@H](N)Cc4c[nH]c5ccccc45)c3)cc12,742 nM (active),
Cn1c(/C=C/CO)c(CO)c2c1C(=O)C=C(N1CC1)C2=O,,106
COc1cc(C)[nH]c(=O)c1CNC(=O)c1c(C)n([C@H](C)C2CCOCC2)c2ccccc12,,106
COC[C@H]1OC(=O)c2coc3c2[C@@]1(C)C1=C(C3=O)[C@@H]2CC[C@H](O)[C@@]2(C)C[C@H]1OC(C)=O,5250 nM (active),
